# USP17 inh – inhibitors of human USP17 deubiquitinase; A8MUK1; purified USP17, Ub-rhodamine cleavage fluorescence, 3 h; inhibition, % at 50 µM; hit rate 6.5% among 47,000
# USP28 inh – human USP28 deubiquitinase inhibition. Q96RU2. purified USP28, Ub-rhodamine cleavage fluorescence, 30 min. inhibition, % at 25 µM. hit rate 3% among 47,000
# USP30 inh – human USP30 deubiquitinase inhibition | Q70CQ3 | purified USP30, Ub-rhodamine cleavage fluorescence | inhibition, % at 25 µM | hit rate 5.3% among 47,000
# USP8 inh – human USP8 deubiquitinase inhibition; P40818; purified USP8, Ub-rhodamine cleavage fluorescence, 30 min; inhibition, % at 20 µM; hit rate 4.2% among 47,000
# Target sequence (P40818 whole entry, looked up): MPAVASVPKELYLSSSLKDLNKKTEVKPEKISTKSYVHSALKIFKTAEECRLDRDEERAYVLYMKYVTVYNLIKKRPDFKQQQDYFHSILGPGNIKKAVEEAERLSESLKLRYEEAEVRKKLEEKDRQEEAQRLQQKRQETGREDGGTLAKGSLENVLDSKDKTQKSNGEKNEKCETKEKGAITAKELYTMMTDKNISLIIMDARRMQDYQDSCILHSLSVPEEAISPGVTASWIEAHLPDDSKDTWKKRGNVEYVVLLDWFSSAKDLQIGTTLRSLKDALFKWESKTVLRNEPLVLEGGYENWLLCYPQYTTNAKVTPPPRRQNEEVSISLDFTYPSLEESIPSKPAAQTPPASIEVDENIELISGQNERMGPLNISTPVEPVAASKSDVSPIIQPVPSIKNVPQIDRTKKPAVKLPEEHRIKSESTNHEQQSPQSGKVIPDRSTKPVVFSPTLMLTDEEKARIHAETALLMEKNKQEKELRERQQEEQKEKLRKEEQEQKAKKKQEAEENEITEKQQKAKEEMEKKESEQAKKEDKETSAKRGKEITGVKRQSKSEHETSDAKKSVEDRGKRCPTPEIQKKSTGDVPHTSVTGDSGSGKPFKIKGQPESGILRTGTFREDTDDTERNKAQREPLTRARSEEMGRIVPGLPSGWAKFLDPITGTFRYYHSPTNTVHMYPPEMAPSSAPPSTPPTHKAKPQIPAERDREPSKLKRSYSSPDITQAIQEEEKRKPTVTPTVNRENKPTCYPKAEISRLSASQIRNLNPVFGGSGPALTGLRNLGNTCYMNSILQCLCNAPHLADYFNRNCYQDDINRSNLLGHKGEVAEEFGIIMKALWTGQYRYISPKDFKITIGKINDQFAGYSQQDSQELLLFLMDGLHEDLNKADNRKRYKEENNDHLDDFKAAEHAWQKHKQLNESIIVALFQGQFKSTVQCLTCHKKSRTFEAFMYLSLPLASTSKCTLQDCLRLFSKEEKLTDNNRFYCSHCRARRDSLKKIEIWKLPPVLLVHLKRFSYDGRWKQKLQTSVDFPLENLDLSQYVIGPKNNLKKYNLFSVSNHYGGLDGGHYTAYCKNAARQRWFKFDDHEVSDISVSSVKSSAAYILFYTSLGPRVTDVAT
# Numbers stand for hits; . = inactive; / = no result given. Only some compounds are listed: those with a hit (about 14% of all), similar ones and a draw of the others. Cut-off read from the data, not from the text of the source: active = inhibition above about 30%; inactive = the rest.
SMILES,USP17 inh,USP28 inh,USP30 inh,USP8 inh
O=C1CN(C(=O)COc2ccccc2)C(c2ccccc2)c2cc(Br)ccc2N1 (stereo not given),.,/,/,.
Cc1ccc2nc(-c3ccccc3O)c(NCCc3ccccc3)n2c1,.,.,.,80
O=C(NCc1ccccn1)c1cc2cc(Oc3ccccc3)ccc2[nH]1,.,.,.,.
Cc1sc2ncnc(SCC(=O)c3cc(C)n(Cc4ccco4)c3C)c2c1C,39,.,.,63
CCC(C)NC(=O)Cn1c(=O)n(Cc2ccc(C(=O)NCCc3ccc(OC)c(OC)c3)cc2)c(=O)c2ccccc21 (stereo not given),.,.,.,.
O=C(NCc1ccccc1)Nc1cccc2ccccc12,84,.,.,95
COc1ccc(NC(=O)CSc2nc(N)c3c4c(sc3n2)COC(C)(C)C4)cc1,50,.,.,.
Oc1ccccc1-c1nc2ccc(Cl)cn2c1NCCc1ccccc1,.,.,.,78
O=C(NC1CCCC1)c1cc(-c2cccnc2)n(-c2ccccc2)n1,.,.,32.5,.
O=C1CC(NS(=O)(=O)c2ccc3ccccc3c2)CN1c1cccc(F)c1 (stereo not given),55,.,.,.
Cc1nc2c(c(=O)n1CC(=O)Nc1ccccc1F)CCN(Cc1ccccc1)C2,.,.,.,.
CCn1c(=O)c2ccccc2n(Cc2nc(-c3ccccc3OC)no2)c1=O,56,.,.,.
Cn1ccc(-c2cc(C(=O)NCc3ccccn3)c3ccccn23)n1,.,.,.,35.5
O=C1Nc2ccccc2C2(CCN(C(=O)c3ccccc3)CC2)O1,.,.,.,.
COC(=O)c1ccc(Nc2c(C#N)cnc3ccc(Cl)cc23)cc1,.,.,33,.
CC1=C(C(=O)Nc2cccnc2)C(c2ccncc2)n2ncnc2N1 (stereo not given),.,.,.,.
Cc1nc2c(c(=O)[nH]1)C(c1ccc3c(c1)OCO3)CC(=O)N2 (stereo not given),.,.,.,.
Cc1cccc(-c2cncc(C3CCCN(C(=O)CO)C3)n2)c1 (stereo not given),.,.,.,.
COc1ccccc1C(=O)Nc1ccc(C)c(N2CCCCC2=O)c1,.,.,.,.
COc1cccc(Cn2nc(C(=O)O)c3ccccc3c2=O)c1,.,38.3,.,.
Cc1nc(COc2ccccc2)sc1C(=O)NC1CCCC1,39.4,.,.,.
COc1ccc(Cn2nccc2NC(=O)c2snnc2C)cc1,.,.,.,.
O=C(CN(c1ccccc1)S(=O)(=O)c1ccccc1)Oc1cc(Cl)ccc1Cl,.,.,34.2,30.2
Cc1ccc(NC(=O)N2CCC(c3nc(C(=O)N(C)C)c(C)o3)CC2)cc1Cl,.,.,.,.
Cc1noc(-c2cccc(=O)n2CC(=O)Nc2ccc(C)c(C)c2)n1,71,.,.,.
SMILES,USP17 inh,USP28 inh,USP30 inh,USP8 inh
O=C(NCCO)c1cnc2n1CC(c1cccc(C(F)(F)F)c1)CC2 (stereo not given),.,.,.,.
Cc1cccc(-c2noc(-c3nn(-c4cccc(C)c4)ccc3=O)n2)c1,.,.,.,.
Fc1ccc(CSc2nnc(-c3ccccn3)n2Cc2ccco2)cc1,.,56,.,.
O=c1[nH]c(C2CCN(S(=O)(=O)c3ccc(S(=O)(=O)NC4CC4)cc3)CC2)nc2c1nnn2Cc1c(Cl)cccc1Cl,.,.,.,32
Cc1ccc(NC(=O)c2cn(-c3cc(N4CCOCC4)ncn3)cn2)cc1F,.,.,.,.
Cc1cc(-c2cnc(C)nc2C2CCN(C(=O)c3cc(C(C)C)[nH]n3)CC2)on1,.,.,.,.
O=C(Nc1ccccc1C(=O)O)c1ccc(CSCc2ccccc2)cc1,39,31,.,.
Cc1ccc(C)c(NC(=O)CSc2cc(N3CCCCC3)ncn2)c1,.,.,41,.
COc1cc(OC)cc(C(=O)Nc2n[nH]c(C)c2-c2cccc(C)c2)c1,.,.,.,.
CCOC(=O)c1sc2ccccc2c1S(=O)(=O)Nc1ccccc1Cl,.,.,.,.
CC(C)C(=O)NCCc1cc2nc(-c3ccncc3)ccn2n1,.,.,.,.
O=C1CN(C(=O)CC2CCCCC2)C(c2ccccc2)c2cc(Cl)ccc2N1 (stereo not given),.,.,43.1,34.4
COc1ccc(N2CCN(C(=O)c3cncc(NS(=O)(=O)c4ccc(F)cc4)c3)CC2)cc1,.,.,.,42
COc1ccc(CC(=O)N2CC(=O)Nc3ccc(Br)cc3C2c2ccccc2)cc1 (stereo not given),.,.,38.0,.
O=C1NC(=O)/C(=C/c2ccc(OC(=O)c3ccc(Cl)cc3Cl)cc2)N1,38,31,62,94
CCOC(=O)C1CCCCN1S(=O)(=O)c1ccc2[nH]c(=O)ccc2c1 (stereo not given),.,.,.,.
